Source: PubChem BioAssay AID720561 (Broad Institute, 2013)
Potency and affinity values are given separately.

test: HIF luciferase reporter inhibitors, dose response, ARNT-TACC3 inhibitor project, cell-based, dry powder samples, luminescence, 2158-07 (AID 720561); conditions: HIF luciferase reporter cells; series mostly up to 50 µM; activity change, negative = inhibition: at the top concentration; call rule not given here

Activity change, negative = inhibition, inactive:
CC1CCN(S(=O)(=O)c2ccc(C(=O)Nc3nnc(-c4ccccn4)o3)cc2)CC1 0.208%
O=C(CSc1ccc(-c2ccccn2)nn1)N1CCCC1 118%
O=C(CSc1ccc(-c2ccccn2)nn1)Nc1ccccc1 226%
C=CC1=C(C(=O)O)N2C(=O)[C@@H](NC(=O)/C(=N\O)c3csc(N)n3)[C@H]2SC1 (stereo in doubt) -6.02%
Cc1c(C(=O)N(C)C)sc2nc(-c3ccccn3)[nH]c(=O)c12 76.3%
FC(F)(F)c1cc(-c2nn[nH]n2)cc(C(F)(F)F)c1 -1.41%
CC1CCN(S(=O)(=O)c2ccc(C(=O)Nc3nnc(-c4ccno4)o3)cc2)CC1 -3.2%
Cc1ccc(C(=O)Nc2nc(-c3ccccn3)cs2)cc1S(=O)(=O)N1CCOCC1 128% [at 26 µM]
O=C(CSc1ccc(-c2ccccn2)nn1)NC1CCCCC1 118% [at 26 µM]
